# Measurements reported in PMC7862700, “An all-to-all approach to the identification of sequence-specific readers for epigenetic DNA modifications on cytosine”.
# Assays:
# Test in all cases: DAPPL (digital affinity profiling via proximity ligation, sequencing); 10 mM Tris-HCl pH 7.5, 50 mM NaCl, 1 mM DTT, 4% glycerol, room temperature, 30 min; GST-TFs on glutathione beads, 16-mer random dsDNA library, 0.1% formaldehyde crosslink after washing; high values mean tight binding
# Settings in all cases: protein: recombinant; tags: N-terminal GST; dsDNA, one strand shown
# ELF4 = ELF4 (Homo sapiens, UniProt Q99607 1-663)
# Sequence of ELF4 (Q99607 whole entry, the tested form may be a part): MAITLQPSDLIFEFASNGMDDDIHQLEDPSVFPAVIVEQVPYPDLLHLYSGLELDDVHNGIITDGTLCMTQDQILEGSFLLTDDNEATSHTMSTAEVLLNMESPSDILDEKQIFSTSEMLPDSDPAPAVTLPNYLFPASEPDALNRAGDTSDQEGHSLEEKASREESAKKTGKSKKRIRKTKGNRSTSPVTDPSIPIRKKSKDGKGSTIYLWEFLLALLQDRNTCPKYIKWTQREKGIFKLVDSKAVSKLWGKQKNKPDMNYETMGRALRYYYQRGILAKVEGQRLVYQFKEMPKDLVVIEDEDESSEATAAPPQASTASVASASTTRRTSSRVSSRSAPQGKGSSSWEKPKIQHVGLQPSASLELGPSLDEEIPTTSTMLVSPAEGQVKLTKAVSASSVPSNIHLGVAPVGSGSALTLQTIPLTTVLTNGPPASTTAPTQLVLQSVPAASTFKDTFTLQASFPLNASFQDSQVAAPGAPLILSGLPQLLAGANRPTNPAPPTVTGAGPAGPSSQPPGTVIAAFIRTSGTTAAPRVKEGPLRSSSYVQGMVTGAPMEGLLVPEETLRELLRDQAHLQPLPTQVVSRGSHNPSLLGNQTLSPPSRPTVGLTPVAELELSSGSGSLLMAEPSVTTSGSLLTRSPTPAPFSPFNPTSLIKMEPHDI
# In short: (§1)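 Pools were built from human transcription factors expressed in yeast as GST fusions, captured on glutathione beads and DNA-barcoded, along with a tag-only sample. Incubation with 200 nmole of a 16-mer random double-stranded DNA library lasted 30 min at room temperature in Tris/NaCl/DTT/glycerol buffer, and was followed by washing, 0.1% formaldehyde crosslinking, proximity ligation, PCR amplification and Illumina NextSeq500 sequencing. Binding signal is the quotient of each hexamer's read frequency for a factor and its frequency for the tag-only sample.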
# ETV2 = biological target: T1, ETV2 (Homo sapiens, UniProt O00321 1-342)
# T1 sequence: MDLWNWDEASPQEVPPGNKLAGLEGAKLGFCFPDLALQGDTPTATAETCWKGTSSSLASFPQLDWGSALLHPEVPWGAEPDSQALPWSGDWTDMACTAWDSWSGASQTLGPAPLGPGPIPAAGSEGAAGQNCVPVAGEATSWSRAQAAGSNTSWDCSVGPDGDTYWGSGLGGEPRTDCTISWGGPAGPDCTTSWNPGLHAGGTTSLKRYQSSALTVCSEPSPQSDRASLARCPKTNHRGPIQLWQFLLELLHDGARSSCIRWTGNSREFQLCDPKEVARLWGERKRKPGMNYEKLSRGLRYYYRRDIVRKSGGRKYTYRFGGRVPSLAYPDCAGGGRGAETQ
# In short: as §1
# ELF3 = biological target: T2, ELF3 (Homo sapiens, UniProt P78545 1-371)
# T2 sequence: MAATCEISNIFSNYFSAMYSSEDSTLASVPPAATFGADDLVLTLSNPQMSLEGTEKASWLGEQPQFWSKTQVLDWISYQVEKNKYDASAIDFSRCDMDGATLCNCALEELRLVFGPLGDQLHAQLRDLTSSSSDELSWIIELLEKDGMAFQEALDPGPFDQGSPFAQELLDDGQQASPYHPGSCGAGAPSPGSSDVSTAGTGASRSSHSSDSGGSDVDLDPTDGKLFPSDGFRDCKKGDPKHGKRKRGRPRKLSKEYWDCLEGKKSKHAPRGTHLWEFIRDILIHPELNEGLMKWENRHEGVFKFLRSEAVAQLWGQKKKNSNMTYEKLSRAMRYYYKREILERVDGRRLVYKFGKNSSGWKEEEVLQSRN
# In short: as §1
# ETV1 = ETV1 (Homo sapiens, UniProt P50549 1-477)
# Sequence of ETV1 (P50549 whole entry): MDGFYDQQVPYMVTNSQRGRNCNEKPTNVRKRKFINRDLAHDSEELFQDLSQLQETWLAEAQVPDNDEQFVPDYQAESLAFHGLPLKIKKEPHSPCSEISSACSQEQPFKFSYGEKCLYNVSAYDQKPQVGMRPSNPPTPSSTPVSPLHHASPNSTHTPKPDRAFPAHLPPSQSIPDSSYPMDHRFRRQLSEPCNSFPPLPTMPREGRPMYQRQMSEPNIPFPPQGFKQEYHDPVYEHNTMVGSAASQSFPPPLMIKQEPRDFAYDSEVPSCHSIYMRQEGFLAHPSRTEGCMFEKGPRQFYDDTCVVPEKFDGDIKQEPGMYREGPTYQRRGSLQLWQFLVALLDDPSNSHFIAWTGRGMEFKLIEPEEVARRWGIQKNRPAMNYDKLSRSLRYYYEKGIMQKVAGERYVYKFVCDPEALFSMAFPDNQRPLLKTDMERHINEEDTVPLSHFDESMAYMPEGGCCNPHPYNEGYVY
# In short: as §1
# ERF = biological target: T3, ERF (Homo sapiens, UniProt P50548 1-548)
# T3 sequence: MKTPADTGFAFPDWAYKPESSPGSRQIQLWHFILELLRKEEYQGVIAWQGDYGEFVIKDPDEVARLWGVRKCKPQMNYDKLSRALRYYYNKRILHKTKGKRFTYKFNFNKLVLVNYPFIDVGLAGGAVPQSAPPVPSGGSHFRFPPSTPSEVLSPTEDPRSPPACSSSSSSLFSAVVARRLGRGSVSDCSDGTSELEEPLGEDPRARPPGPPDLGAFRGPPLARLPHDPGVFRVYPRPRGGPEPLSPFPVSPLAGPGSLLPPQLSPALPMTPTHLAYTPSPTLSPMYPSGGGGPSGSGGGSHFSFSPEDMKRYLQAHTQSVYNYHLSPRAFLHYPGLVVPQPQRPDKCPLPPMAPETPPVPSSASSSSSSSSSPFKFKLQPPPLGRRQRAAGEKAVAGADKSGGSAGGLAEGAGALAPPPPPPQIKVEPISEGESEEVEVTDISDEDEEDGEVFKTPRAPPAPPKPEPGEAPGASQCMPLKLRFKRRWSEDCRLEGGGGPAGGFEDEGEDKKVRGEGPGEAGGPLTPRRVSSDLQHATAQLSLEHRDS
# In short: as §1
# ETV3L = biological target: T4, ETV3L (Homo sapiens, UniProt Q6ZN32 1-361)
# T4 sequence: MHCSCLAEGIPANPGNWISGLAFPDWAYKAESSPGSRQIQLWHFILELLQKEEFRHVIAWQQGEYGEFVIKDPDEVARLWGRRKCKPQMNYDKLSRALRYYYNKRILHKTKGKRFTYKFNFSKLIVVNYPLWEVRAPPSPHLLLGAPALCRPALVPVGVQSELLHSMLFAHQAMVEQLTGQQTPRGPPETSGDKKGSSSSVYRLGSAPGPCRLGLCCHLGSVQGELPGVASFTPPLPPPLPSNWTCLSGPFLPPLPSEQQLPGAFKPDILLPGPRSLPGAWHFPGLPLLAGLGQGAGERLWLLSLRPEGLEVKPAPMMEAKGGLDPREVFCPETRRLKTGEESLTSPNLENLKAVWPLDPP
# In short: as §1
# ETS2 = biological target: T5, ETS2 (Homo sapiens, UniProt P15036 1-469)
# T5 sequence: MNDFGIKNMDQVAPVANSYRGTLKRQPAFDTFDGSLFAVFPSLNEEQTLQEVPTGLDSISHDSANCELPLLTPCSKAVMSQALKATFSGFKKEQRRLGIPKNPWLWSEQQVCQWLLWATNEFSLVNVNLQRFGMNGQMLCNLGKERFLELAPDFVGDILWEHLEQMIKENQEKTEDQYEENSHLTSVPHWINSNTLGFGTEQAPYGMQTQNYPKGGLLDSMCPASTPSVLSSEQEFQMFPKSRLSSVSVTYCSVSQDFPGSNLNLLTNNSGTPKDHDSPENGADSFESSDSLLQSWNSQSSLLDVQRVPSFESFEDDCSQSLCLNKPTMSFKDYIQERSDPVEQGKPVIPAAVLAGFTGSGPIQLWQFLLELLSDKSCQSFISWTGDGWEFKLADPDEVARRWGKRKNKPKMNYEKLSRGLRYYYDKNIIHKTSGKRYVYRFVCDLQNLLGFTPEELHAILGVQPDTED
# In short: as §1
# ETV7 = biological target: T6, ETV7 (Homo sapiens, UniProt Q9Y603 1-341)
# T6 sequence: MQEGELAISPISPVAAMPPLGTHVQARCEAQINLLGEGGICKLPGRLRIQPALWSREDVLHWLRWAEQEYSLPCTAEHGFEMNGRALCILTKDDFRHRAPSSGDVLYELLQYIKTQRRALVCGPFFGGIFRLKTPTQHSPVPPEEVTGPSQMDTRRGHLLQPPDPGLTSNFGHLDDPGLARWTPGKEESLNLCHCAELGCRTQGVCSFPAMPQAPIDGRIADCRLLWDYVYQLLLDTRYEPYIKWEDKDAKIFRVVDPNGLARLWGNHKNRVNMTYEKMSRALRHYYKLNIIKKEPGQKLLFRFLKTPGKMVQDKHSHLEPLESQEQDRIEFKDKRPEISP
# In short: as §1
# ETV3 = biological target: T7, ETV3 (Homo sapiens, UniProt P41162-2 1-143)
# T7 sequence: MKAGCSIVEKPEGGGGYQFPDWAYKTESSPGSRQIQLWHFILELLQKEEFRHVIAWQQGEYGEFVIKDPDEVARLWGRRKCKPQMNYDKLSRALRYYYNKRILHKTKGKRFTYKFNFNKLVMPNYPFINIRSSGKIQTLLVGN
# In short: as §1
# ETV6 = ETV6 (Homo sapiens, UniProt P41212 1-452)
# Sequence of ETV6 (P41212 whole entry): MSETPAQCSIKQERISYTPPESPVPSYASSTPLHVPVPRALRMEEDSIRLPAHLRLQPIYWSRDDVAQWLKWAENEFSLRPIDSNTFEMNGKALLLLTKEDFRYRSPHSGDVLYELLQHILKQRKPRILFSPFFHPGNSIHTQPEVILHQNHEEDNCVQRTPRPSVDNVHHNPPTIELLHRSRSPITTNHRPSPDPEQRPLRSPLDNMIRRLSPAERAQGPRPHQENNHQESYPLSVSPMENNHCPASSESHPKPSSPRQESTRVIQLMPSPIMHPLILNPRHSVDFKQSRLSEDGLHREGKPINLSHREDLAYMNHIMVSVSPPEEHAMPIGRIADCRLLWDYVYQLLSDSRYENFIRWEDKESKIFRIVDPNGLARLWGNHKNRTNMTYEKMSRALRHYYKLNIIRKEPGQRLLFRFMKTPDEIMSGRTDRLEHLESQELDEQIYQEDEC
# In short: as §1
sequence,measurement,setting,value
TGTAAC,binding signal,ELF4,"1.2 fold enrichment (6-mer frequency, TF over GST control)"
same,binding signal,ETV2,"1.21 fold enrichment (6-mer frequency, TF over GST control)"
same,binding signal,ELF3,"1.22 fold enrichment (6-mer frequency, TF over GST control)"
same,binding signal,ETV1,"1.28 fold enrichment (6-mer frequency, TF over GST control)"
same,binding signal,ERF,"1.23 fold enrichment (6-mer frequency, TF over GST control)"
same,binding signal,ETV3L,"1.15 fold enrichment (6-mer frequency, TF over GST control)"
same,binding signal,ETS2,"1.32 fold enrichment (6-mer frequency, TF over GST control)"
same,binding signal,ETV7,"1.18 fold enrichment (6-mer frequency, TF over GST control)"
same,binding signal,ETV3,"1.24 fold enrichment (6-mer frequency, TF over GST control)"
same,binding signal,ETV6,"1.2 fold enrichment (6-mer frequency, TF over GST control)"
